# Screening data deposited in PubChem BioAssay by National Center for Advancing Translational Sciences (NCATS).
# WRN helicase inh-1 – qHTS for Inhibitors of WRN Helicase; 360,000 tested, 0.46% active; Potency, µM (doses to about 114 µM), inactives show at the top dose activity change, negative = inhibition, hits mostly inhibitors; WRN helicase unwinding, fluorescent forked duplex, kinetic; Bifunctional 3'-5' exonuclease/ATP-dependent helicase WRN (Homo sapiens), Q14191; note: % is set by controls: 0 for no effect and ±100 for the full control effect; nearly all actives have a fitted effect of over 55% in size
#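 Kinetic red-fluorescence monitoring (525/598 nm) tracks WRN helicase activity after 100 nM fluorophore-quencher forked duplex and 2 mM ATP are added to 20 nM enzyme pretreated 15 min at room temperature with compound.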
# Pol iota inh – qHTS for Inhibitors of Polymerase Iota. Pol iota fluorescent replication assay, 10 min. Potency, µM (highest dose often 115 µM), without a hit: at the top dose activity, negative = inhibition, actives largely listed as inhibitors. 390,000 tested, 1% active
# Target sequence (Q9UNA4 whole entry, looked up): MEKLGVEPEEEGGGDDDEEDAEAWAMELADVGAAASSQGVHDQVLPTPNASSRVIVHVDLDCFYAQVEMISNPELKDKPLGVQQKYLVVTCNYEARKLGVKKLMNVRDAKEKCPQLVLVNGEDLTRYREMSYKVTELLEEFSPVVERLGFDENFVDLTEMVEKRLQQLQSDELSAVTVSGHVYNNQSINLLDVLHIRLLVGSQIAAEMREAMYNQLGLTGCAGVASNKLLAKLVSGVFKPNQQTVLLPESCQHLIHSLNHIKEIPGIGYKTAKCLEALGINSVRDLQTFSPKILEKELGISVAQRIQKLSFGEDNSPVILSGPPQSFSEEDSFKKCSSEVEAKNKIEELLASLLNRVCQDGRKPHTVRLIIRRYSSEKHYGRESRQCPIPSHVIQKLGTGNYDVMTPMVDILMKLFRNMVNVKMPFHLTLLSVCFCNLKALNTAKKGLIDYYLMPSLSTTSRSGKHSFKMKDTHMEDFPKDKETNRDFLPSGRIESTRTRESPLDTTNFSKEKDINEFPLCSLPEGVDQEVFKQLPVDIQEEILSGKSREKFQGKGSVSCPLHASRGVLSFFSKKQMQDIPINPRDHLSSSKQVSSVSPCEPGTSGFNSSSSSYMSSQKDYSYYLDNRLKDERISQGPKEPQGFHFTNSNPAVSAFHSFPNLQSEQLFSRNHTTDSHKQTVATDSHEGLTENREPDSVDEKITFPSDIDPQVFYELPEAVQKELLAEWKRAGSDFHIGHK
#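 Fluorescent replication assay read twice, at 0 min and 10 min after adding 50 nM (final) substrate. Enzyme (10 nM) and compounds were first incubated 15 min at room temperature; enzyme-free buffer wells were negative controls.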
# FEN1 inh-1 – qHTS Assay for the Inhibitors of Human Flap endonuclease 1 (FEN1) | P39748 | Recombinant FEN1 flap cleavage, fluorescence, 15 min | Potency, µM (highest dose often 114 µM), inactives show at the highest dose activity change, negative = inhibition, hits mostly inhibitors | 390,000 tested, 0.35% active | AID 588795, 2011; note: % is set by controls: 0 for no effect and ±100 for the full control effect; nearly all actives have a fitted effect of over 65% in size
#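 Concentration–response screening of FEN1 (10 nM): 15 min compound preincubation at room temperature, reaction started with 50 nM substrate and read at 0 and 15 min. Corrected, normalized data were fitted by a four-parameter Hill equation.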
# Pol eta inh-1 – qHTS for Inhibitors of Polymerase Eta. DNA polymerase eta (Homo sapiens), Q9Y253. recombinant Pol eta, fluorescent DNA replication assay. Potency, µM (titrated, usually from 114 µM), without a hit: at the top dose activity change, negative = inhibition, most hits filed as inhibitors. 390,000 tested, 1.2% active; note: % is set by controls: 0 for no effect and ±100 for the full control effect
#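 Pol eta (10 nM) was preincubated with compounds for 15 min at room temperature, after which fluorescent replication substrate (50 nM final) was added to start the reaction. Fluorescence was read kinetically at 0 and 10 min.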
# Pol kappa inh-1 – qHTS for Inhibitors of Polymerase Kappa; DNA polymerase kappa (Homo sapiens), Q9UBT6; purified Pol kappa, fluorescent DNA synthesis assay, 10 min; Potency, µM (series often up to 107 µM), without a hit: top-dose activity, negative = inhibition, most hits filed as inhibitors; 400,000 tested, 0.53% active; note: % is set by controls: 0 for no effect and ±100 for the full control effect
#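 Readout: fluorescence, taken kinetically at 0 and 10 min. Conditions: 10 nM Pol kappa, 15 min RT compound preincubation, 50 nM substrate final. Controls: enzyme-free buffer wells.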
# POLB inh – qHTS Assay for Inhibitors of DNA Polymerase Beta. Pol beta primer extension/strand displacement, fluorescence kinetic. 340,000 tested, 1.3% active. Potency, µM (titrated, usually from 114 µM), without a hit: at the highest dose activity change, negative = inhibition, usual class: inhibitors; note: % is set by controls: 0 for no effect and ±100 for the full control effect
#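 Kinetic readout of DNA synthesis with strand displacement by Pol beta. Compound and 10 nM enzyme sit 15 min at room temperature; 50 nM substrate starts the reaction, read immediately and at 10 min.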
# PGK validate – qHTS for inhibitors of Phosphogylcerate Kinase: Hit Validation Screen; shares compounds with Pol kappa inh-1; TbPGK coupled GAPDH assay, Kinase-Glo luminescence; Potency, µM (doses to about 57.5 µM), without a hit: top-dose activity change, negative = inhibition, most hits filed as inhibitors; 500 tested, 79% active; AID 686980, 2013; note: % is set by controls: 0 for no effect and ±100 for the full control effect; nearly all actives have a fitted effect of over 65% in size
# Pol iota confirm – qHTS for Inhibitors of Polymerase Iota: Confirmatory Assay for Cherry-picked Compounds. shares compounds with Pol kappa inh-1. Pol iota primer extension, TAMRA/BHQ fluorescence. Potency, µM, hits mostly inhibitors. 1,500 tested, 77% active. AID 720496, 2013
# Pol kappa inh-2 – qHTS for Inhibitors of Polymerase Kappa: Confirmatory Assay for Cherry-picked Compounds | shares compounds with Pol eta inh-1 | purified Pol-kappa, fluorescent strand-displacement substrate | Potency, µM, usual class: inhibitors | 920 tested, 76% active | AID 720501, 2013
# Pol eta inh-2 – qHTS for Inhibitors of Polymerase Eta: Confirmatory Assay for Cherry-picked Compounds; shares compounds with Pol eta inh-1; Pol eta primer extension, TAMRA/BHQ fluorescence, 10 min; Potency, µM, hits mostly inhibitors; 2,600 tested, 64% active; AID 720502, 2013
# FEN1 inh-2 – qHTS Assay for the Inhibitors of FEN1: Confirmatory Assay for Cherry-picked Compounds. shares compounds with FEN1 inh-1. FEN1 flap cleavage, TAMRA/BHQ2 fluorogenic DNA substrate. Potency, µM, most hits filed as inhibitors. 880 tested, 79% active. AID 720498, 2013; note: nearly all actives have a fitted effect of over 60% in size
# WRN helicase inh-2 – qHTS for Inhibitors of WRN Helicase: Confirmatory Assay for Cherry-picked Compounds; shares compounds with WRN helicase inh-1; AID 720497, 2013; Potency, µM (titrated, usually from 57.1 µM), without a hit: top-dose activity, negative = inhibition, most hits filed as inhibitors; WRN helicase DNA unwinding, fluorescence kinetic; 610 tested, 63% active; note: nearly all actives have a fitted effect of over 65% in size
# TO DNA binding – qHTS for Inhibitors of WRN Helicase: Thiazole Orange DNA Binding Counterscreen. thiazole orange DNA binding displacement, fluorescence. 610 tested, 10% active. Potency, µM (titrated, usually from 57.1 µM), for the others: at the top dose activity change, negative = inhibition, actives largely listed as inhibitors. shares compounds with WRN helicase inh-1;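 note: drop in dye fluorescence marks compound binding to DNA; % is set by controls: 0 for no effect and ±100 for the full control effect; nearly all actives have a fitted effect of over 60% in size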
# BLM helicase inh – qHTS for Inhibitors of WRN Helicase: BLM Helicase Counterscreen for WRN Inhibitors. shares compounds with WRN helicase inh-1. Potency, µM (series often up to 57.1 µM), without a hit: at the top dose activity change, negative = inhibition, most hits filed as inhibitors. 610 tested, 60% active. AID 720503, 2013. Recombinant BLM helicase DNA unwinding, red fluorescence; note: nearly all actives have a fitted effect of over 60% in size
# The depositor's hits bear a star; i = inactive; ? = inconclusive; nt = not tested or not shown; [ ] = another dose, or the depositor's remark. Rows were chosen to be rich in hits. Some 2.4% of all compounds tested hit in one or more screens of this group. Calls come from the whole dose curve; as a rule, active = well fitted curve in the direction sought with a large enough effect; inconclusive = small, poorly fitted or top-dose-only effect, or another doubt; inactive = no such curve, though single readings can be large; an effect the other way counts as inactive or inconclusive. Potency is the fitted concentration of half-maximal effect.
SMILES,WRN helicase inh-1,Pol iota inh,FEN1 inh-1,Pol eta inh-1,Pol kappa inh-1,POLB inh,Pol iota confirm,Pol eta inh-2,FEN1 inh-2,WRN helicase inh-2,TO DNA binding,BLM helicase inh,others
Cc1nc2nc(NCc3ccc(Br)cc3)[nH]n2c(=O)c1Cc1ccccc1,nt,-18%,-1%,-9%,4%,?,nt,nt,nt,nt,nt,nt,
Cc1cc(NC(=O)Cc2cccs2)no1,?,7.9µM*,56µM*,22µM*,22µM*,8.9µM*,15*,19*,?,8.6µM*,24µM*,0.96µM*,
N=C1/C(=C\c2ccc(Br)o2)C(=O)N=C2SC(CC(=O)N3CCOCC3)=NN12,35µM*,16µM*,?,18µM*,?,28µM*,?,24*,nt,?,-10%,?,
COc1cccc2c(SCC(=O)N/N=C/c3ccc(O)c(O)c3)cc(C)nc12,20µM*,11µM*,?,7.9µM*,13µM*,2µM*,30*,19*,nt,4.8µM*,?,4.8µM*,
O=C(N/N=C/c1ccc(-c2ccc(S(=O)(=O)Nc3ncccn3)cc2)o1)c1cc2ccccc2cc1O,8.9µM*,1.3µM*,16µM*,0.89µM*,4.5µM*,13µM*,17*,4.8*,nt,6.8µM*,?,15µM*,PGK validate=?;Pol kappa inh-2=3.8*
Cc1ccc2c(=O)cc(C(=O)Nc3ccc(S(=O)(=O)N4CCCCCC4)cc3)oc2c1C,nt,?,21%,2%,7%,21%,nt,nt,nt,nt,nt,nt,
CCCCNC(=O)C1c2ccccc2Oc2ccccc21,-4%,17%,-1%,4%,0%,7%,nt,nt,nt,nt,nt,nt,
CS(=O)(=O)Nc1cccc(-c2ccc3ncnc(NCc4cccs4)c3c2)c1,nt,nt,nt,nt,2%[60.1 µM],nt,nt,nt,nt,nt,nt,nt,
CCOc1cc(/C=C2\C(=O)ON=C2C)ccc1OCc1ccccc1,?,15%,-2%,?,3%,-19%,nt,nt,nt,?,0%,-12%,
O=C1Nc2ccccc2/C1=N\N=C\c1ccc(O)c(O)c1,32µM*,2.2µM*,13µM*,3.2µM*,5.6µM*,4.5µM*,?,17*,nt,6.8µM*,?,6.8µM*,
Cc1nc2ccc(C(=O)O)cc2c2c1CC(C)S2 (stereo not drawn),32µM*,5µM*,?,2.5µM*,32µM*,22µM*,19*,9.5*,nt,19µM*,-18%,?,
CC(C(=O)OCC(=O)Nc1ncc(Cl)cc1Cl)N1C(=O)c2ccccc2C1=O (stereo not drawn),0%,2%,-12%,?,-3%,-12%,nt,nt,nt,nt,nt,nt,
Cc1cccc(C)c1NC(=O)CN1C(=O)S/C(=C\c2cccn2-c2cccc(C(=O)O)c2)C1=O,?,?,50µM*,22µM*,-27%,-109%,38*,76*,76*,nt,nt,nt,
CN(Cc1ccco1)C(=O)c1ccc2c(c1)N(Cc1ccccc1F)C(=O)c1ccccc1S2,nt,?,-5%,-11%,-23%[60.1 µM],-3%,nt,nt,nt,nt,nt,nt,
Cc1ccc(C2=NC(=O)/C(=C/c3cc(O)c(O)c(Br)c3)S2)cc1,7.9µM*,1.3µM*,11µM*,0.79µM*,1.8µM*,1.6µM*,17*,3.8*,nt,1.7µM*,6.8µM*,0.76µM*,Pol kappa inh-2=5.3*
COC(=O)c1nc2nc(-c3cccs3)cc(C(F)(F)F)n2n1,-2%,16%,1%,-18%,6%,3%,nt,nt,nt,nt,nt,nt,
N#CCCn1c(=O)cnc2cnc(Oc3ccccc3)nc21,nt,nt,nt,nt,-1%[60.1 µM],nt,nt,nt,nt,nt,nt,nt,
O=C(NN1C(=O)/C(=C/C=C/c2ccco2)SC1=S)c1ccccc1O,10µM*,1.3µM*,11µM*,1.1µM*,4µM*,1.1µM*,2.7*,3.4*,27*,3µM*,?,8.6µM*,PGK validate=9.2µM*
CCNc1ccc2noc3c2c1C(=O)c1ccccc1-3,4.2µM*,28µM*,50µM*,?,25µM*,20µM*,75*,76*,85*,3µM*,i,7.6µM*,Pol kappa inh-2=67*
CN(C)/C=C1\C(=O)ON=C1c1ccccc1,2%,35%,-5%,-2%,-15%,15%,nt,nt,nt,nt,nt,nt,
